Reference: PubChem BioAssay AID1159580 (chemical genetic matrix, 2015)
The whole screen tested about 5,500 compounds, of which about 2,000 (36%) were called active. Another 18% or so got no clear call; they are omitted. Cut-off read from the data, not from the text of the source: active = normalized growth mostly below about 0.91 (no sharp cut-off); inconclusive = no clear call, values can overlap the other calls; inactive = mostly above about 0.92. This is one part of the list.

Assay: chemical genetic growth profiling, strain panel (AID 1159580);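 note: tested at 20 µM; growth read once vehicle control cultures reached saturation at 30 °C; 1 = growth at the plate median or of vehicle wells; lower values mean less growth of the strain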
Conditions: growth OD

Measured: normalized growth

CN1C2CC3C[C@H]1C(O3)C2O (some centres undefined)
inactive: S. cerevisiae deletion strains, locus YAL021C, strain ccr4, hits give low values 1.01 | S. cerevisiae deletion strains, locus YAL026C, strain drs2, hits give low values 1.02 | S. cerevisiae deletion strains, locus YAL030W, strain snc1, hits give low values 0.982 | S. cerevisiae deletion strains, locus YBL061C, strain skt5, hits give low values 1.02 | S. cerevisiae deletion strains, locus YBR009C, strain hhf1, hits give low values 1.03 | S. cerevisiae deletion strains, locus YBR021W, strain FUR4, hits give low values 0.99 | S. cerevisiae deletion strains, locus YBR023C, strain chs3, hits give low values 1.02 | S. cerevisiae deletion strains, locus YBR171W, strain sec66, hits give low values 1.03 | S. cerevisiae deletion strains, locus YBR229C, strain ROT2, hits give low values 1.01 | S. cerevisiae deletion strains, locus YBR231C, strain swc5, hits give low values 1.01 | S. cerevisiae deletion strains, locus YBR279W, strain paf1, hits give low values 1.01 | S. cerevisiae deletion strains, locus YCL011C, strain gbp2, hits give low values 1.02 | S. cerevisiae deletion strains, locus YCL016C, strain dcc1, hits give low values 1.02 | S. cerevisiae deletion strains, locus YCL029C, strain bik1, hits give low values 1.04 | S. cerevisiae deletion strains, locus YCL061C, strain MRC1, hits give low values 1.01 | S. cerevisiae deletion strains, locus YCL069W, strain vba3, hits give low values 1.01 | S. cerevisiae deletion strains, locus YCR088W, strain abp1, hits give low values 1.02 | S. cerevisiae deletion strains, locus YDL005C, strain med2, hits give low values 1.02 | S. cerevisiae deletion strains, locus YDL035C, strain GPR1, hits give low values 1.02 | S. cerevisiae deletion strains, locus YDL040C, strain nat1, hits give low values 0.997 | S. cerevisiae deletion strains, locus YDL074C, strain BRE1, hits give low values 1.04 | S. cerevisiae deletion strains, locus YDL101C, strain DUN1, hits give low values 1.01 | S. cerevisiae deletion strains, locus YDL185W, strain tfp1, hits give low values 1.04 | S. cerevisiae deletion strains, locus YDL192W, strain arf1, hits give low values 1.04 | S. cerevisiae deletion strains, locus YDR001C, strain nth1, hits give low values 1.02 | S. cerevisiae deletion strains, locus YDR069C, strain doa4, hits give low values 0.971 | S. cerevisiae deletion strains, locus YDR101C, strain arx1, hits give low values 1.03 | S. cerevisiae deletion strains, locus YDR137W, strain rgp1, hits give low values 1.02 | S. cerevisiae deletion strains, locus YDR159W, strain sac3, hits give low values 0.964 | S. cerevisiae deletion strains, locus YDR162C, strain NBP2, hits give low values 1.01 | S. cerevisiae deletion strains, locus YDR195W, strain ref2 0.995 | S. cerevisiae deletion strains, locus YDR297W, strain sur2, hits give low values 0.958 | S. cerevisiae deletion strains, locus YDR318W, strain mcm21, hits give low values 1.03 | S. cerevisiae deletion strains, locus YDR334W, strain swr1, hits give low values 1.02 | S. cerevisiae deletion strains, locus YDR335W, strain msn5, hits give low values 0.982 | S. cerevisiae deletion strains, locus YDR388W, hits give low values 1.03 | S. cerevisiae deletion strains, locus YDR392W, strain spt3, hits give low values 0.985 | S. cerevisiae deletion strains, locus YDR502C, strain sam2, hits give low values 1.02 | S. cerevisiae deletion strains, locus YEL003W, strain gim4, hits give low values 1.02 | S. cerevisiae deletion strains, locus YEL037C, strain rad23, hits give low values 1.02 | S. cerevisiae deletion strains, locus YEL061C, strain CIN8 (second series), hits give low values 1.03 | S. cerevisiae deletion strains, locus YEL061C, strain CIN8, hits give low values 1.01 | S. cerevisiae deletion strains, locus YER015W, strain faa2, hits give low values 1.01 | S. cerevisiae deletion strains, locus YER016W, strain bim1, hits give low values 1.01 | S. cerevisiae deletion strains, locus YER110C, hits give low values 1.04 | S. cerevisiae deletion strains, locus YER111C, strain swi4, hits give low values 1.02 | S. cerevisiae deletion strains, locus YER155C, strain BEM2 (second series), hits give low values 0.994 | S. cerevisiae deletion strains, locus YER155C, strain BEM2, hits give low values 1 | S. cerevisiae deletion strains, locus YER167W, strain BCK2, hits give low values 1.01 | S. cerevisiae deletion strains, locus YFR010W, strain ubp6, hits give low values 1.03 | S. cerevisiae deletion strains, locus YGL078C, strain dbp3, hits give low values 1.02 | S. cerevisiae deletion strains, locus YGL086W, strain mad1, hits give low values 1 | S. cerevisiae deletion strains, locus YGL167C, strain pmr1, hits give low values 1.02 | S. cerevisiae deletion strains, locus YGL173C, strain kem1, hits give low values 1.02 | S. cerevisiae deletion strains, locus YGL227W, strain vid30, hits give low values 1.01 | S. cerevisiae deletion strains, locus YGL240W, strain doc1, hits give low values 0.972 | S. cerevisiae deletion strains, locus YGL248W, strain PDE1, hits give low values 1.01 | S. cerevisiae deletion strains, locus YGL253W, strain hxk2, hits give low values 1.01 | S. cerevisiae deletion strains, locus YGR078C, strain PAC10, hits give low values 1.02 | S. cerevisiae deletion strains, locus YGR135W, strain pre9, hits give low values 1.02 | S. cerevisiae deletion strains, locus YGR252W, strain gcn5, hits give low values 1.02 | S. cerevisiae deletion strains, locus YHR013C, strain ard1, hits give low values 1.01 | S. cerevisiae deletion strains, locus YHR027C, strain rpn1, hits give low values 1 | S. cerevisiae deletion strains, locus YHR030C, strain SLT2, hits give low values 1.01 | S. cerevisiae deletion strains, locus YHR079C, strain IRE1 (second series), hits give low values 1.03 | S. cerevisiae deletion strains, locus YHR094C, strain hxt1, hits give low values 1.03 | S. cerevisiae deletion strains, locus YHR129C, strain ARP1, hits give low values 1 | S. cerevisiae deletion strains, locus YHR142W, strain chs7, hits give low values 1.04 | S. cerevisiae deletion strains, locus YHR200W, strain rpn10, hits give low values 1.02 | S. cerevisiae deletion strains, locus YIL066C, strain RNR3, hits give low values 1.01 | S. cerevisiae deletion strains, locus YIL073C, strain SPO22, hits give low values 1.08 | S. cerevisiae deletion strains, locus YIL125W, strain kgd1, hits give low values 1.02 | S. cerevisiae deletion strains, locus YIR030C, strain dcg1, hits give low values 1.03 | S. cerevisiae deletion strains, locus YJL092W, strain hpr5, hits give low values 1.02 | S. cerevisiae deletion strains, locus YJL095W, strain BCK1 (second series), hits give low values 0.985 | S. cerevisiae deletion strains, locus YJL095W, strain BCK1, hits give low values 1.01 | S. cerevisiae deletion strains, locus YJL115W, strain asf1, hits give low values 1.03 | S. cerevisiae deletion strains, locus YJL129C, strain trk1, hits give low values 1.04 | S. cerevisiae deletion strains, locus YJL134W, strain LCB3, hits give low values 1.01 | S. cerevisiae deletion strains, locus YJL154C, strain vps35, hits give low values 1.01 | S. cerevisiae deletion strains, locus YJL164C, strain tpk1, hits give low values 0.999 | S. cerevisiae deletion strains, locus YJL166W, strain qcr8, hits give low values 0.996 | S. cerevisiae deletion strains, locus YJL168C, strain set2, hits give low values 1.02 | S. cerevisiae deletion strains, locus YJL187C, strain SWE1 (second series), hits give low values 1.01 | S. cerevisiae deletion strains, locus YJL187C, strain SWE1, hits give low values 0.969 | S. cerevisiae deletion strains, locus YJR043C, strain POL32, hits give low values 0.999 | S. cerevisiae deletion strains, locus YJR075W, strain HOC1, hits give low values 1.01 | S. cerevisiae deletion strains, locus YKL009W, strain mrt4, hits give low values 1.02 | S. cerevisiae deletion strains, locus YKL068W, hits give low values 1.03 | S. cerevisiae deletion strains, locus YKL085W, strain MDH1 (second series), hits give low values 1.01 | S. cerevisiae deletion strains, locus YKL085W, strain MDH1, hits give low values 1.01 | S. cerevisiae deletion strains, locus YKL160W, strain elf1, hits give low values 1 | S. cerevisiae deletion strains, locus YKL190W, strain CNB1, hits give low values 1.01 | S. cerevisiae deletion strains, locus YKR001C, strain vps1, hits give low values 1.03 | S. cerevisiae deletion strains, locus YKR026C, strain gcn3, hits give low values 1.01 | S. cerevisiae deletion strains, locus YKR091W, strain srl3, hits give low values 1.01 | S. cerevisiae deletion strains, locus YLL001W, strain dnm1, hits give low values 1.03 | S. cerevisiae deletion strains, locus YLL026W, hits give low values 1.01 | S. cerevisiae deletion strains, locus YLL041C, strain sdh2, hits give low values 0.997 | S. cerevisiae deletion strains, locus YLR027C, strain aat2, hits give low values 0.975 | S. cerevisiae deletion strains, locus YLR039C, strain RIC1, hits give low values 1.07 | S. cerevisiae deletion strains, locus YLR058C, strain SHM2, hits give low values 1.01 | S. cerevisiae deletion strains, locus YLR102C, strain apc9, hits give low values 1.04 | S. cerevisiae deletion strains, locus YLR221C, strain rsa3, hits give low values 1.01 | S. cerevisiae deletion strains, locus YLR258W, strain gsy2, hits give low values 0.983 | S. cerevisiae deletion strains, locus YLR262C, strain YPT6 (second series), hits give low values 1.05 | S. cerevisiae deletion strains, locus YLR262C, strain YPT6, hits give low values 1.08 | S. cerevisiae deletion strains, locus YLR268W, strain sec22, hits give low values 1.03 | S. cerevisiae deletion strains, locus YLR320W, strain mms22, hits give low values 1.02 | S. cerevisiae deletion strains, locus YLR330W, strain CHS5, hits give low values 1.01 | S. cerevisiae deletion strains, locus YLR342W, strain FKS1 (second series), hits give low values 1 | S. cerevisiae deletion strains, locus YLR342W, strain FKS1, hits give low values 1.01 | S. cerevisiae deletion strains, locus YLR357W, strain rsc2, hits give low values 1.03 | S. cerevisiae deletion strains, locus YLR370C, strain arc18, hits give low values 0.979 | S. cerevisiae deletion strains, locus YLR371W, strain rom2, hits give low values 1.02 | S. cerevisiae deletion strains, locus YLR384C, strain iki3, hits give low values 1 | S. cerevisiae deletion strains, locus YLR418C, strain cdc73, hits give low values 1.03 | S. cerevisiae deletion strains, locus YML016C, strain PPZ1, hits give low values 1.02 | S. cerevisiae deletion strains, locus YML032C, strain rad52, hits give low values 1.02 | S. cerevisiae deletion strains, locus YML120C, strain ndi1, hits give low values 1.03 | S. cerevisiae deletion strains, locus YML124C, strain tub3, hits give low values 1.03 | S. cerevisiae deletion strains, locus YMR058W, strain fet3, hits give low values 1.02 | S. cerevisiae deletion strains, locus YMR078C, strain ctf18, hits give low values 1.03 | S. cerevisiae deletion strains, locus YMR125W, strain sto1, hits give low values 1.01 | S. cerevisiae deletion strains, locus YMR129W, hits give low values 0.986 | S. cerevisiae deletion strains, locus YMR205C, strain PFK2, hits give low values 0.974 | S. cerevisiae deletion strains, locus YMR223W, strain ubp8, hits give low values 1.03 | S. cerevisiae deletion strains, locus YMR231W, strain pep5, hits give low values 0.988 | S. cerevisiae deletion strains, locus YMR307W, strain GAS1, hits give low values 0.99 | S. cerevisiae deletion strains, locus YNL067W, strain RPL9B, hits give low values 1 | S. cerevisiae deletion strains, locus YNL071W, strain lat1, hits give low values 1.02 | S. cerevisiae deletion strains, locus YNL153C, strain GIM3, hits give low values 1.01 | S. cerevisiae deletion strains, locus YNL209W, strain ssb2, hits give low values 1.01 | S. cerevisiae deletion strains, locus YNL233W, strain BNI4, hits give low values 1.01 | S. cerevisiae deletion strains, locus YNL248C, strain rpa49, hits give low values 1.02 | S. cerevisiae deletion strains, locus YNL250W, strain rad50, hits give low values 1.03 | S. cerevisiae deletion strains, locus YNL271C, strain bni1, hits give low values 1.03 | S. cerevisiae deletion strains, locus YNL298W, strain CLA4, hits give low values 1.02 | S. cerevisiae deletion strains, locus YNL307C, strain MCK1, hits give low values 1.05 | S. cerevisiae deletion strains, locus YNL322C, strain KRE1 (second series), hits give low values 1.02 | S. cerevisiae deletion strains, locus YNR049C, strain mso1, hits give low values 0.982 | S. cerevisiae deletion strains, locus YNR052C, strain pop2, hits give low values 1.01 | S. cerevisiae deletion strains, locus YOL012C, strain htz1 1.37 | S. cerevisiae deletion strains, locus YOL147C, strain pex11, hits give low values 1.03 | S. cerevisiae deletion strains, locus YOR001W, strain rrp6, hits give low values 0.987 | S. cerevisiae deletion strains, locus YOR061W, strain CKA2, hits give low values 1.02 | S. cerevisiae deletion strains, locus YOR069W, strain VPS5, hits give low values 1.01 | S. cerevisiae deletion strains, locus YOR070C, strain gyp1, hits give low values 1.01 | S. cerevisiae deletion strains, locus YOR080W, strain dia2, hits give low values 1.02 | S. cerevisiae deletion strains, locus YOR083W, strain WHI5, hits give low values 1 | S. cerevisiae deletion strains, locus YOR106W, strain vam3, hits give low values 1.03 | S. cerevisiae deletion strains, locus YOR136W, strain idh2, hits give low values 1.03 | S. cerevisiae deletion strains, locus YOR144C, strain elg1, hits give low values 1.03 | S. cerevisiae deletion strains, locus YOR184W, strain ser1, hits give low values 1.04 | S. cerevisiae deletion strains, locus YOR265W, strain rbl2, hits give low values 1.01 | S. cerevisiae deletion strains, locus YOR270C, strain vph1, hits give low values 1.04 | S. cerevisiae deletion strains, locus YOR290C, strain snf2, hits give low values 0.99 | S. cerevisiae deletion strains, locus YOR316C, strain cot1, hits give low values 1.04 | S. cerevisiae deletion strains, locus YPL051W, strain arl3, hits give low values 1.01 | S. cerevisiae deletion strains, locus YPL078C, strain atp4, hits give low values 1.02 | S. cerevisiae deletion strains, locus YPL106C, strain sse1, hits give low values 0.995 | S. cerevisiae deletion strains, locus YPL240C, strain hsp82, hits give low values 0.997 | S. cerevisiae deletion strains, locus YPL241C, strain CIN2, hits give low values 1.01 | S. cerevisiae deletion strains, locus YPR119W, strain clb2, hits give low values 1.03 | S. cerevisiae deletion strains, locus YPR141C, strain kar3, hits give low values 1.04 | S. cerevisiae deletion strains, locus YPR163C, strain tif3, hits give low values 1.04 | S. cerevisiae deletion strains, locus YPR167C, strain met16, hits give low values 1.02 | S. cerevisiae deletion strains, strain wtn01, hits give low values 1.04 | S. cerevisiae strains, strain wild type, hits give low values 1.02
